# From ChEMBL document CHEMBL3988442, “University of Dundee, Small-Polar-MMV Screening Library” (2021)
# For some of these results: Potency and affinity values are given separately.
# How the values were obtained:
# Design in all cases: scale not given: direction of the effect not stated beside the values
# [1] = target: Protein translocase subunit SecA (Escherichia coli (strain K12)) (UniProt P10408); test: Assay to Identify E. coli SecA ATPase Inhibitors; type: functional; conditions: 30 µM
# [2] = target: T1, Ubiquitin-activating enzyme e1, putative (Leishmania donovani (strain BPK282A1)) (UniProt E9BSI1); test: Leishmania donovani Ubiquitin Activating Enzyme (LdE1); type: functional; conditions: 30 µM
# T1 sequence (whole entry): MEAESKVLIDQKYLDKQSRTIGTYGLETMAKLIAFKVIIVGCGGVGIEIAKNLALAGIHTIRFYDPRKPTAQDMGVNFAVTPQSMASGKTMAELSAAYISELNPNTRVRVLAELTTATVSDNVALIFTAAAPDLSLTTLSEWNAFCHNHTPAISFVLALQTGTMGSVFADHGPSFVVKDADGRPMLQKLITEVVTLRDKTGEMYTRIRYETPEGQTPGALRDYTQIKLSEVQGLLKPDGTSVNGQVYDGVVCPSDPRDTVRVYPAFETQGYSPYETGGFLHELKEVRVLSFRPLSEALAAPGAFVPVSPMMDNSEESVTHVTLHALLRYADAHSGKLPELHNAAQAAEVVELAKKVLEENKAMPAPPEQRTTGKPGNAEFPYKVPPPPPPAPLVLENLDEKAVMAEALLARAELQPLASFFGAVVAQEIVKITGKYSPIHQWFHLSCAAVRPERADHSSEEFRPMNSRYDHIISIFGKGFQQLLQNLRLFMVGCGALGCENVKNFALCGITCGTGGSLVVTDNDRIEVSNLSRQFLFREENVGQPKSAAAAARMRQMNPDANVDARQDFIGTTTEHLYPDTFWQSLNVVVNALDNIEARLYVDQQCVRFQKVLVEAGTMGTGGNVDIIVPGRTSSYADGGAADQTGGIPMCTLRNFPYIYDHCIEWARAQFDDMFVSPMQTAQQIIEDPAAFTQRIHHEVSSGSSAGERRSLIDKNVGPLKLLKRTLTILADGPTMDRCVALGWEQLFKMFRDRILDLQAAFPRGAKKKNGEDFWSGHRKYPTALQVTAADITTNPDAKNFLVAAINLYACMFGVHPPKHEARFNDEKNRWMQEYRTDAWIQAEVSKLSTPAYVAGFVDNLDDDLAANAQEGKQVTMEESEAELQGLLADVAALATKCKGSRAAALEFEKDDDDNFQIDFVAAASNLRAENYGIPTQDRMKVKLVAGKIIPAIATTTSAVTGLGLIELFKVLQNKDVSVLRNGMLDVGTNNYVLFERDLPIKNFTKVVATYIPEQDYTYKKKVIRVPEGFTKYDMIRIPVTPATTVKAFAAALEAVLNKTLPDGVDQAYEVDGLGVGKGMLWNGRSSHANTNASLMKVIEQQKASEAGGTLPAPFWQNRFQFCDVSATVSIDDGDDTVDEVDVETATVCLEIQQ
# [3] = target: AMP-activated protein kinase, AMPK (Homo sapiens) (UniProt P54646+O43741+P54619+Q9UGJ0+Q9Y478+Q13131+Q9UGI9); test: AMP-dependent Kinase enzyme assay. An in vitro enzyme assay that detects ADP turnover that is directly proportional to AMPK activity. This uses naive AMPK that is activated during the assay with MK-8722; type: functional; conditions: 30 µM
# [4] = target: Sialic acid-binding Ig-like lectin 9 (Homo sapiens) (UniProt Q9Y336); test: Hs-Siglec9 ALPHAscreen SOP 20170721; conditions: 10 µM
# Sialic acid-binding Ig-like lectin 9 (Homo sapiens), sequence (Q9Y336 whole entry): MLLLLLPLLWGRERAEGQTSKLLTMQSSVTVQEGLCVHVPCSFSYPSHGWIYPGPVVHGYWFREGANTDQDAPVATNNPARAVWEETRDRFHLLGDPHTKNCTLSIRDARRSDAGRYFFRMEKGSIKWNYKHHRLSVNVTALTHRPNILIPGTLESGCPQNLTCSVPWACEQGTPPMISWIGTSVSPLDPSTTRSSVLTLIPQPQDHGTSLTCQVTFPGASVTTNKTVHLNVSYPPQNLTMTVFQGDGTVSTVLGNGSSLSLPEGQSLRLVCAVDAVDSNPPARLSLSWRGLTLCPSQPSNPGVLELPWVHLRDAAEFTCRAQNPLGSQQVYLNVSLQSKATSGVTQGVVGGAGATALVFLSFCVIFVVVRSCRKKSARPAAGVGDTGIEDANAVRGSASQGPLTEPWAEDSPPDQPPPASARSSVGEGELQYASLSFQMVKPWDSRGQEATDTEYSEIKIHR
# [5] = test system: Trypanosoma cruzi; test: Trypanosoma cruzi phosphomannomutase and mannose-1-phosphate guanylyltransferase assay; type: functional; conditions: 10 µM
# [6] = target: T2, Arginase-2, mitochondrial (Homo sapiens) (UniProt P78540); test: in vitro enzyme assay to detect the production of urea directly proportional to the activity of Arginase II; type: functional; conditions: 33.3 µM; further: in the data most compounds retested in dose-response had high values
# T2 sequence (whole entry): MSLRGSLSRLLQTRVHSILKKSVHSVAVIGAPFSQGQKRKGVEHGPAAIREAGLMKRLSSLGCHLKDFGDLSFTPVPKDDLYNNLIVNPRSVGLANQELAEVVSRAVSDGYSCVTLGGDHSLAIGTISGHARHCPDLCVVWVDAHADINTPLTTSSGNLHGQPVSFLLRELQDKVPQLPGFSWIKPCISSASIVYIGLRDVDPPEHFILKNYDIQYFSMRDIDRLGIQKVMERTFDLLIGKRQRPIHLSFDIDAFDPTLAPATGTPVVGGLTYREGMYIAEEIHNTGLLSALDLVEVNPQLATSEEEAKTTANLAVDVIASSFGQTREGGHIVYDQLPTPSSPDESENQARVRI
# [7] = target: T3, Proteasome subunit beta (Trypanosoma cruzi) (UniProt O96673); test: Trypanosoma cruzi proteasome chymotrypsin-like activity (TcProtChymo) assay.; further: in the data most compounds retested in dose-response had high values; type: functional; conditions: 9.37 µM
# T3 sequence (whole entry): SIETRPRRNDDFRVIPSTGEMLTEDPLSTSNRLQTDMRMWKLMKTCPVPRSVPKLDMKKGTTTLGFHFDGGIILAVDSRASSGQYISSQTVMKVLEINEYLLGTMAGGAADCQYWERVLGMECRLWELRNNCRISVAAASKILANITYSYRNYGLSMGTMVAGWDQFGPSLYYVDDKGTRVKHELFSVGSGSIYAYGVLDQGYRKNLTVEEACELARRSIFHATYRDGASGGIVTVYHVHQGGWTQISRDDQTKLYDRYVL
# [8] = species: Homo sapiens; test: To identify inhibition of the IFN signalling (Jak-Stat) pathway via expression of an eGFP reporter gene under the control of an IFN-stimulated response element (ISRE) containing MxA promoter.; type: functional; conditions: 30 µM
# [9] = target: T4, Tyrosyl-tRNA synthetase, putative (Trypanosoma cruzi (strain CL Brener)) (UniProt Q4DSP6); test: Trypanosoma cruzi tyrosyl tRNA synthetase (TcYRS) _High Tyrosine SOP; type: functional; conditions: 30 µM; further: in the data most compounds retested in dose-response had high values
# T4 sequence (whole entry): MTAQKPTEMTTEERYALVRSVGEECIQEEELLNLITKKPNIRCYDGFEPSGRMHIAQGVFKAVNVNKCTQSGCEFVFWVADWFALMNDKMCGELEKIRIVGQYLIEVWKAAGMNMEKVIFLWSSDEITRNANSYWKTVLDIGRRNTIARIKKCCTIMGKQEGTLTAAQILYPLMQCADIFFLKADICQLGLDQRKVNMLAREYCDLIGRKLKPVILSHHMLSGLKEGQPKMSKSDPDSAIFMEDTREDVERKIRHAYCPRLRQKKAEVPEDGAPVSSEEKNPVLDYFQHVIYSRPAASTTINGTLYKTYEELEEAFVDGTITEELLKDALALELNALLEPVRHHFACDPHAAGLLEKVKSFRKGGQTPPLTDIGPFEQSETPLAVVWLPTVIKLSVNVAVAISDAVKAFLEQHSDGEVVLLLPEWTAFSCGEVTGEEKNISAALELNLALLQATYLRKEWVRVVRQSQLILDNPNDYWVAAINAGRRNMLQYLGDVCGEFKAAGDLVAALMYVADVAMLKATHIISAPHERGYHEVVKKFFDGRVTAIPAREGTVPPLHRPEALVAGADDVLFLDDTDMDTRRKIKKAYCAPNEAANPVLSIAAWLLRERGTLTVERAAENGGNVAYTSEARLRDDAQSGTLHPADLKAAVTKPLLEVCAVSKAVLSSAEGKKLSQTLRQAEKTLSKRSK
# [10] = target: T4, Tyrosyl-tRNA synthetase, putative (Trypanosoma cruzi (strain CL Brener)); test: Trypanosoma cruzi tyrosyl tRNA synthetase (TcYRS) SOP; type: functional; conditions: 30 µM
# [11] = target: Chromo domain-containing protein 1 (Saccharomyces cerevisiae (strain ATCC 204508 / S288c) (Baker's yeast)) (UniProt P32657); test: ScCHD-1 Enzyme Inhibition Assay; type: functional; conditions: 30 µM; further: in the data most compounds retested in dose-response had high values
# Chromo domain-containing protein 1 (Saccharomyces cerevisiae (strain ATCC 204508 / S288c) (Baker's yeast)), sequence (P32657 whole entry, the tested form may be a part): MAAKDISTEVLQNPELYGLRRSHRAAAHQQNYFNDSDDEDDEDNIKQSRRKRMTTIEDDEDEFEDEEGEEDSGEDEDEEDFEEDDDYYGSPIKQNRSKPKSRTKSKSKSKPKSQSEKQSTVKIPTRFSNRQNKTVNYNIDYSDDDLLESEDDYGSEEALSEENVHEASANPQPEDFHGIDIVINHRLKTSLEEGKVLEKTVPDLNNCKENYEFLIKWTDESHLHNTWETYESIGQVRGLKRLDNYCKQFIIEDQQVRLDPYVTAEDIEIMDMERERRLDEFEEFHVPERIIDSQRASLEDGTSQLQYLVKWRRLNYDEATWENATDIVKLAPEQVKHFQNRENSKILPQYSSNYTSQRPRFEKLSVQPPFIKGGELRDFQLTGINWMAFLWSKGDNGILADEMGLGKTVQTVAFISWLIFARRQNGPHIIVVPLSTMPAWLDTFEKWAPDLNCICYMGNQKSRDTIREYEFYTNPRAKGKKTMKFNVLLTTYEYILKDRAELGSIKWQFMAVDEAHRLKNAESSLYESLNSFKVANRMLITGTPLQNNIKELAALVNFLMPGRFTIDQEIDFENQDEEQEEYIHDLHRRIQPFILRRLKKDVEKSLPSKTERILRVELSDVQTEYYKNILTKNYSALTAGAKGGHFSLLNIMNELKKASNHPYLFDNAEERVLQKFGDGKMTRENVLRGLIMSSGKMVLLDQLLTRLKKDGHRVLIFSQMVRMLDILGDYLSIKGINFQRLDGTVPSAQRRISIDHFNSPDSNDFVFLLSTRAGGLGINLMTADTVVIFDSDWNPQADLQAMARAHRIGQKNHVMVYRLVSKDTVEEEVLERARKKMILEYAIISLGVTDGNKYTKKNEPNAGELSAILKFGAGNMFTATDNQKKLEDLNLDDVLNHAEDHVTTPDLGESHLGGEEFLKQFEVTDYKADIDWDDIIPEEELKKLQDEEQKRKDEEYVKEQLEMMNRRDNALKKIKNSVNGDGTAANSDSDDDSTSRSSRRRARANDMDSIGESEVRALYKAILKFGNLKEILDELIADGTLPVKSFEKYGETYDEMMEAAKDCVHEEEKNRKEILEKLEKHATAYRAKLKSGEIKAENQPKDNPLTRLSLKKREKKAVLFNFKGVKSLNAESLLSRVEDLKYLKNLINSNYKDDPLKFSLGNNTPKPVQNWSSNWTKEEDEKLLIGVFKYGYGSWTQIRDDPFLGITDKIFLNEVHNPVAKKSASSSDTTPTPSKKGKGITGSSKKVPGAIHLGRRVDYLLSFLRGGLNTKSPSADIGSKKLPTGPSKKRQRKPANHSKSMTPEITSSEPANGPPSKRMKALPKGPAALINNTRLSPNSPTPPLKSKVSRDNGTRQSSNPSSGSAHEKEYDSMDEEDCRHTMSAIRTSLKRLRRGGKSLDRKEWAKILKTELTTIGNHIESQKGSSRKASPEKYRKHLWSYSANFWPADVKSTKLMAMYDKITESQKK
# Protein translocase subunit SecA (Escherichia coli (strain K12)), sequence (P10408 whole entry): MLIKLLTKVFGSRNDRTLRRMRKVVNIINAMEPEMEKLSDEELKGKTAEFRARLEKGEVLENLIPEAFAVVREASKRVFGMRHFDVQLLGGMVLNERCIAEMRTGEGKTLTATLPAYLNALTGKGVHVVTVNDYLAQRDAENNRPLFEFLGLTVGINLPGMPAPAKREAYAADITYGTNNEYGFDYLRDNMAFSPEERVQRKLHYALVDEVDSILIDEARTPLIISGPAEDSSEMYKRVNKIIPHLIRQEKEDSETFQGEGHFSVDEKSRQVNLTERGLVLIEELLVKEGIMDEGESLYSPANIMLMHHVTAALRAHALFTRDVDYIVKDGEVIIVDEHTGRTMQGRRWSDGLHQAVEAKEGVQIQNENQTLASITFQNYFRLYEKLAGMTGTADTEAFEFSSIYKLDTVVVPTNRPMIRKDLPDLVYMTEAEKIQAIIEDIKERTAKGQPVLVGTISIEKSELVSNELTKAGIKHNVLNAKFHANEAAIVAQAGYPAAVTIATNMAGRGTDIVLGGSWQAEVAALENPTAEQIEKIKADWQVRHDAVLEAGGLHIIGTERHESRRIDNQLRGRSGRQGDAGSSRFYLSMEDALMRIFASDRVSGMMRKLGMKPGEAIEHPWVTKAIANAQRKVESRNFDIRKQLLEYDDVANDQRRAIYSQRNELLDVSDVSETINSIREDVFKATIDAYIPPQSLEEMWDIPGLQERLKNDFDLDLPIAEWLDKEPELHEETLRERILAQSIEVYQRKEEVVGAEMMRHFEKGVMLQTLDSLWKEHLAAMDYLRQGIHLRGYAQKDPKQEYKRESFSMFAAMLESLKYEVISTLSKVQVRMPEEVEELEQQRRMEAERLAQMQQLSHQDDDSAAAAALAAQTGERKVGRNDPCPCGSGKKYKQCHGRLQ
SMILES,Percent Effect [1],Percent Effect [2],Percent Effect [3],Percent Effect [4],Percent Effect [5],Percent Effect [6],Percent Effect [7],Percent Effect [8],Percent Effect [9],Percent Effect [10],Percent Effect [11]
O=C(CN1CCCCC1Cn1cncn1)NC1CCN(C2CC2)CC1 (stereo not drawn),-0.975%,-2.7%,-4.13%,22.5%,3.28%,-1.43%,5.86%,2.27%,2.65%,7.32%,-11.3%
Cc1ccc(C(=O)N2CCCC(C(=O)N3CCCCC3)C2)c(O)c1 (stereo not drawn),-7.91%,10.8%,-4.33%,-0.223%,-5.19%,-1.2%,-2.7%,12.5%,2.46%,1.24%,-4.49%
CCCn1c(C)c(CC(=O)NC)c2c1CC(C)(C)CC2=O,-4.47%,2.6%,-16%,0.225%,-1.08%,-6.9%,2.66%,2.97%,5.38%,8.64%,2.86%
CCc1nc(C2CCCN2CC(=O)Nc2sc(C)c(C)c2C)no1 (stereo not drawn),-2.85%,-5.2%,3.9%,11.2%,1.69%,-1.42%,-8.11%,11.2%,13.6%,14.6%,-1.21%
CC(C)c1nnc2ccc(N3CCC(C(=O)Nc4nccs4)CC3)nn12,-2.74%,9.33%,5.47%,1.19%,3.54%,-0.528%,12.6%,82.9%,13.8%,23.1%,-2.21%
COCCn1cc2c(n1)C(CNCc1ccc(F)cc1)OCC2 (stereo not drawn),-5.93%,8.11%,-0.136%,-5.65%,-0.195%,5.42%,16.8%,-4.69%,11.9%,11%,-6.25%
CCNC(=O)[C@@H]1C[C@H](NC(=O)c2cncnc2C)CN1CCCSC,-2.84%,5.48%,-7.63%,3.4%,3.17%,-3.59%,9.68%,-11.3%,4.17%,13.6%,-0.349%
O=C(CCN1CCCC1c1cccs1)N1CCc2sccc2C1 (stereo not drawn),0.699%,-29.7%,-9.71%,3.83%,-1.6%,-18%,3.96%,5.67%,3.45%,-11.1%,2.06%
